These results are taken from PubChem BioAssay (NCI).

About 83,000 compounds went through this panel and 20% of them were active in at least one assay; those are over-represented in the sample as a whole.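 Single-dose data. Exposure time 48 hours. Values below 10 considered active.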 A number with no mark means an inactive call. Activity calls are given as the source filed them.

The subject of the assay is MDA-MB-468 breast. Description: NCI-60 one-dose screen, 48 h (100 = growth as untreated, 0 = no growth, -100 = all killed). The following applies: 10 µM unless noted.
Consider `COc1cc2cc(Oc3ccc(NC(=O)Nc4ccc(C(F)(F)F)cc4)cc3)c(C)nc2cc1OC`, for which the growth was 40.1%.

Consider `COc1ccc(NC(=O)c2cc(NCc3cc(O)ccc3O)ccc2O)cc1`, for which the growth is 88.5%.

For `CCCCOc1nc2ccc(Cl)cc2cc1/C=C/C(=O)/C=C1/CC(c2cc3cc(Cl)ccc3nc2OCCCC)Nc2ccccc2N1` (stereo not given), the growth is 103%.

On to `N#Cc1c(-c2ccc(C(F)(F)F)cc2)cc(N2CC(O)C2)n2c1nc1ccccc12`, for which the growth was 67.1%.

With `CN(C)c1ccc(N=Nc2ccccn2)c(O)c1`, the growth is 3.89% (active).
